In PubChem BioAssay (EPA / NIEHS):
Values joined by “and” are separate entries in the source; they are usually repeats but may differ in a detail not shown here. Equal values may be shown once. A structure can be active in one record and inactive in another. Active and inactive are the calls of the source. Rule for the calls: active = hit-call score of the fitted dose curve at least 0.9, where 1 is the maximum; inactive = score below 0.9.

Legend:
[1] = APR_HepG2_CellCycleArrest_1hr: Apredica 1-hour HepG2 Assay for Cell Cycle Arrest (AID 2282666); conditions: high-content imaging, actives raise or lower the signal
How it was run: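 Cell cycle arrest scored from nuclear DNA content (Hoechst 33342) using high-content imaging of fixed HepG2 cells after 1 h treatment across 0.39–200 uM, in duplicate. Gain or loss fitted relative to 0.5% DMSO.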

[2] = APR_HepG2_MicrotubuleCSK_1hr: Apredica 1-hour HepG2 Assay for Microtubule CSK Stabilty (AID 2282669); conditions: HepG2 microtubule cytoskeleton imaging, actives raise or lower the signal
How it was run: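 Alpha-tubulin immunofluorescence, imaged by automated high-content microscopy with Hoechst nuclear segmentation, measured cytoskeletal change after 1 h dosing of HepG2 at 0.39–200 uM in 0.5% DMSO. Activity fitted in both directions relative to DMSO.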

[3] = APR_HepG2_MitoticArrest_1hr: Apredica 1-hour HepG2 Assay for Mitotic Arrest (AID 2282672); conditions: high-content imaging, actives raise or lower the signal
How it was run: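 Ten-point concentration series (0.39 to 200 uM, duplicates, 0.5% v/v DMSO) applied to human HepG2 liver cells for 1 hr. High-content imaging of phospho-histone H3 and Hoechst-stained nuclei after fixation and permeabilization; DMSO-normalised bidirectional fit.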

[4] = APR_HepG2_CellCycleArrest_24hr: Apredica 24-hour HepG2 Assay for Cell Cycle Arrest (AID 2282905); conditions: imaging, actives raise or lower the signal;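 note: cell cycle arrest scored as ratio of 2N to 4N nuclear DNA content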
How it was run: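 Readout: Hoechst 33342 nuclear DNA content by high-content fluorescent imaging, six images/well, 20x. Human HepG2 liver cells, 24 hr compound exposure, 0.39–200 uM, final DMSO 0.5% v/v. Gain or loss fitted relative to DMSO baseline.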

[5] = APR_HepG2_StressKinase_1hr: Apredica 1-hour HepG2 Assay for Stress Kinase (AID 2282906); conditions: HepG2 stress kinase (phospho-c-Jun) imaging, actives raise or lower the signal
How it was run: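 High-content imaging of phospho-c-Jun immunostaining (with Hoechst nuclear identification) after a 1 h exposure of HepG2 cells to 10 concentrations from 0.39 to 200 uM, final DMSO 0.5%. Fitted bidirectionally against DMSO.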

[6] = APR_HepG2_NuclearSize_24hr: Apredica 24-hour HepG2 Assay for Nuclear Size (AID 2282907); conditions: high-content imaging, actives raise or lower the signal
How it was run: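 Read-out: nuclear diameter from Hoechst 33342 (2 ug/mL) imaging of fixed HepG2 cells, 20x, six fields/well. Compounds ran at 0.39–200 uM for 24 hr, 0.5% DMSO final. Gain or loss was fitted bidirectionally relative to the DMSO baseline.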

[7] = APR_HepG2_CellLoss_24hr: Apredica 24-hour HepG2 Assay for Cell Loss (AID 2282908); conditions: high-content imaging;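 for AC50: fit in both directions so a hit may be cell loss or gain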
How it was run: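 Read-out: Hoechst 33342-stained nuclei counted by automated fluorescence imaging after formaldehyde fixation and Triton permeabilization. Ten concentrations, 0.39 to 200 uM, duplicate wells, 0.5% DMSO final. Gain or loss of signal fitted relative to DMSO baseline.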

[8] = APR_HepG2_MicrotubuleCSK_24hr: Apredica 24-hour HepG2 Assay for Microtubule CSK Stabilty (AID 2282909); conditions: HepG2 microtubule cytoskeleton imaging, actives raise or lower the signal
How it was run: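 Read-out: alpha-tubulin immunofluorescence intensity by automated high-content imaging of fixed HepG2 cells after 24 h compound treatment. Ten concentrations, 0.39 to 200 uM, in duplicate; DMSO 0.5% v/v. Taxol positive control; DMSO-normalized bidirectional curve fitting.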

[9] = APR_HepG2_MitoticArrest_24hr: Apredica 24-hour HepG2 Assay for Mitotic Arrest (AID 2282910); conditions: high-content imaging, actives raise or lower the signal
How it was run: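 High-content imaging of fixed HepG2 cells labeled with Hoechst 33342 and anti-phospho-histone H3, after 24 h treatment. Ten concentrations 0.39 to 200 uM in duplicate, final DMSO 0.5%; changes fitted both directions relative to DMSO.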

[10] = APR_HepG2_MitoMembPot_24hr: Apredica 24-hour HepG2 Assay for Mitochondrial Membrane Potential (AID 2282911); conditions: imaging, actives raise or lower the signal
How it was run: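 HepG2 cells exposed 24 h to 0.39–200 uM compounds in duplicate, 0.5% v/v DMSO final. MitoTracker Red CMXRos 250 nM loaded 30 min before formaldehyde fixation; high-content imaging at 20x, bidirectional fit versus DMSO.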

[11] = APR_HepG2_MitoMass_24hr: Apredica 24-hour HepG2 Assay for Mitochondrial Mass (AID 2282912); conditions: high-content imaging, actives raise or lower the signal
How it was run: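 HepG2, 24 hr dosing, 10 concentrations 0.39–200 uM in duplicate, DMSO 0.5% final. MitoTracker Red CMXRos 250 nM, 30 min pre-fix; 3.7% formaldehyde fix. Imaging-based fluorescence intensity; gain/loss fit vs DMSO baseline.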

[12] = APR_HepG2_p53Act_24hr: Apredica 24-hour HepG2 Assay for p53 Activation (AID 2282913); conditions: high-content imaging, actives raise or lower the signal;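 note: p53 protein immunofluorescence averaged per cell in HepG2 with Hoechst nuclei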
How it was run: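 HepG2 cells exposed 24 h to compounds at 0.39–200 uM in duplicate, 0.5% v/v DMSO final; fixed, permeabilized, stained with anti-p53 antibody and Hoechst 33342; fluorescence imaging; bidirectional curve fit versus DMSO.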

[13] = APR_HepG2_CellCycleArrest_72hr: Apredica 72-hour HepG2 Assay for Cell Cycle Arrest (AID 2282914); conditions: high-content imaging, actives raise or lower the signal
How it was run: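 HepG2 cells exposed 72 h in duplicate to 0.39–200 uM compound, 0.5% DMSO final. Formaldehyde-fixed, Hoechst 33342-stained nuclei imaged at 20x, six fields per well; DNA content per valid cell quantified by cell-cycle image analysis, bidirectional fit versus DMSO.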

[14] = APR_HepG2_P-H2AX_1hr: Apredica 1-hour HepG2 Assay for H2AX Phosphorylation (AID 2282673); conditions: high-content imaging, actives raise or lower the signal
How it was run: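 Phospho-H2A.x immunofluorescence (1:200, FITC secondary) plus Hoechst nuclear stain, quantified by high-content imaging in HepG2 after 1 hr compound exposure. Ten concentrations, 0.39 to 200 uM, in duplicate with 0.5% DMSO; fit both directions against DMSO.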

[15] = APR_HepG2_NuclearSize_1hr: Apredica 1-hour HepG2 Assay for Nuclear Size (AID 2282670); conditions: high-content imaging, actives raise or lower the signal
How it was run: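 Nuclear size measured by high-content imaging of Hoechst 33342 nuclear stain after formaldehyde fixation; human HepG2 line exposed 1 hr to compounds at 0.39–200 uM in 0.5% DMSO, with bidirectional curve fitting relative to DMSO.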

[16] = APR_HepG2_MitoMembPot_1hr: Apredica 1-hour HepG2 Assay for Mitochondrial Membrane Potential (AID 2282675); conditions: imaging, actives raise or lower the signal
How it was run: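 Mitochondrial membrane potential read as MitoTracker Red CMXRos intensity by automated imaging of fixed HepG2 cells. Dye at 250 nM for 30 min pre-fixation; compounds 0.39 to 200 uM for 1 hour, duplicate wells, 0.5% DMSO.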

[17] = APR_HepG2_MitoMass_1hr: Apredica 1-hour HepG2 Assay for Mitochondrial Mass (AID 2282674); conditions: high-content imaging, actives raise or lower the signal
How it was run: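 Mitochondrial mass is taken from MitoTracker Red CMXRos (250 nM, 30 min, pre-fixation) fluorescence imaged at 20x in HepG2 cells. Exposure lasted 1 hr across ten concentrations, 0.39 to 200 uM, 0.5% DMSO; DMSO baseline, bidirectional fitting.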

Measured: AC50

O=[N+]([O-])c1c(Cl)c(Cl)c(Cl)c(Cl)c1Cl
active: [13] 81.9 µM
not listed: [14] | [15] | [16] | [17]
inactive: all other assays above

COP(=S)(OC)Oc1ccc([N+](=O)[O-])cc1
not listed: [3] | [15] | [16] | [17]
inactive: all other assays above

COc1nn(CSP(=S)(OC)OC)c(=O)s1
not listed: [3] | [14] | [15] | [16] | [17]
inactive: all other assays above

CNC(=O)Oc1ccccc1OC(C)C
not listed: [3] | [14] | [16] | [17]
inactive: all other assays above

O=C(Nc1ccccc1)Nc1cnns1
active: [16] 76.2 µM | [8] 68.9 µM
not listed: [3] | [14] | [15] | [17]
inactive: all other assays above

Oc1ccc(Cl)cc1Cc1ccccc1
active: [1] 114 µM | [15] 112 µM | [4] 102 µM [middle of 4 runs] | [5] 77.4 µM | [7] 77.3 µM [middle of 6 runs] | [8] 34.7 µM and 79.9 µM and 97.3 µM | [9] 43.1 µM and 76.7 µM and 54 µM | [11] 47.2 µM and 157 µM and 159 µM | [12] 80.5 µM and 50.5 µM | [13] 86.3 µM [middle of 4 runs]
inactive: [2] | [4] | [6] | [7] | [8] | [9] | [10] | [11] | [12] | [13]

CCC(C)(NC(=O)c1cc(Cl)c(C)c(Cl)c1)C(=O)CCl (configuration not stated)
active: [4] 12.8 µM | [5] 37 µM | [7] 32.3 µM | [9] 8.8 µM | [10] 30.1 µM
not listed: [3] | [14] | [15] | [16]
inactive: all other assays above
